Measured values published in PubChem BioAssay (NCI).
This is part of a sample that, as a whole, favours compounds with a hit. Of some 79,000 tested, about 15% had one in any assay. Values without a mark were called inactive. The source made the active and inactive calls. No stated cut-off is given here; in the data, active means growth inhibition above about 70%; inactive means the rest. Where a SMILES comes first, the peptide text is derived from it. [ ]: non-standard residue; d: D form. The star is where a group is joined. Cbz = O=C(OCc1ccccc1)*; Nva = CCC[CH](N)C(=O)O

Tests used:
[1] = NCI Yeast Anticancer Drug Screen. Data for the rad50 strain (AID 155);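 further: 0% = growth of vehicle-only cultures of the same strain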; conditions: S. cerevisiae rad50 strain growth inhibition; at 50.0 µM; stronger effect = higher value
Summary of the method: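 Growth of the mutant yeast was measured after compound exposure and referenced to vehicle-treated cultures.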

[2] = NCI Yeast Anticancer Drug Screen. Data for the mec2-1 strain (AID 157); conditions: S. cerevisiae mec2-1 strain, at 50.0 µM, stronger effect = higher value
Summary of the method: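 Using mec2-1 yeast: add compound, measure growth, express inhibition versus vehicle-treated cultures.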

[3] = NCI Yeast Anticancer Drug Screen. Data for the sgs1 mgt1 strain (AID 161);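 further: 0% = growth of cultures given vehicle only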; conditions: S. cerevisiae sgs1 mgt1 strain, at 50.0 µM, stronger effect = higher value
Summary of the method: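 Growth of a repair-deficient yeast mutant was monitored after compound treatment and expressed as inhibition relative to vehicle-treated cultures.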

[4] = NCI Yeast Anticancer Drug Screen. Data for the cln2 rad14 strain (AID 165);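 further: 0% = growth equal to vehicle treated cultures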; conditions: S. cerevisiae cln2 rad14 strain, at 50.0 µM, stronger effect = higher value
Summary of the method: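 Yeast strain cln2 rad14, bearing defects in cell cycle control and DNA repair, serves as the test system; values reflect growth inhibition compared with vehicle.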

[5] = NCI Yeast Anticancer Drug Screen. Data for the bub3 strain (AID 167); conditions: S. cerevisiae bub3 mutant strain, at 50.0 µM, stronger effect = higher value
Summary of the method: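 Whole-cell yeast assay. The mutant strain was incubated with compounds, and growth inhibition was determined by comparison with vehicle-treated cells.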

[6] = NCI Yeast Anticancer Drug Screen. Data for the mlh1 rad18 strain (AID 175); conditions: S. cerevisiae mlh1 rad18 strain growth inhibition; at 50.0 µM; stronger effect = higher value
Summary of the method: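 Steps: expose repair-defective yeast to compound; measure growth; express inhibition against vehicle-treated controls.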

CC(=O)OCC1OC(OC(C)=O)C(NC(=O)C(C)NC(=O)OCc2ccccc2)C(OC(C)=O)C1OC(C)=O (stereo not given)
growth inhibition [1]: 37.1%
growth inhibition [2]: 6.9%
growth inhibition [3]: 16.2%
growth inhibition [4]: 11.6%
growth inhibition [5]: -1.05%
growth inhibition [6]: 14.6%

O=C(CI)Nc1ccc(Cl)c(Cl)c1
growth inhibition [1]: 99.7% (active)
growth inhibition [2]: 99.3% (active)
growth inhibition [3]: 99.8% (active)
growth inhibition [4]: 99.6% (active)
growth inhibition [5]: 99.8% (active)
growth inhibition [6]: 99.7% (active)

Cc1ccc(C(C)C)c(OC2OC(C(=O)O)C(O)C(O)C2O)c1 (stereo not given)
growth inhibition [1]: 5.95%
growth inhibition [2]: 13.9%
growth inhibition [3]: -9%
growth inhibition [4]: -33.7%
growth inhibition [5]: 10.9%
growth inhibition [6]: -10.4%

COc1ccc(OC)c(N2C(=O)C(=O)C(C(C)=O)C2=O)c1 (stereo not given)
growth inhibition [1]: 27.7%
growth inhibition [2]: -1.95%
growth inhibition [3]: 7.15%
growth inhibition [4]: 25.1%
growth inhibition [5]: 7.65%
growth inhibition [6]: 16.5%

CCCC(NC(=O)OCc1ccccc1)C(=O)NC(CO)C(=O)O (stereo not given) (Cbz-[Nva]-Ser-OH; configuration not given here)
growth inhibition [1]: 24.6%
growth inhibition [2]: 4.15%
growth inhibition [3]: 9.05%
growth inhibition [4]: 26.6%
growth inhibition [5]: 8.25%
growth inhibition [6]: 8.05%

CC(Br)C(=O)n1c2ccccc2c2ccccc21 (stereo not given)
growth inhibition [1]: 21.6%
growth inhibition [2]: 9.8%
growth inhibition [3]: 19.8%
growth inhibition [4]: -13.8%
growth inhibition [5]: 12.2%
growth inhibition [6]: 8.1%

CN1CCOc2c1cnn(CCO)c2=O
growth inhibition [1]: -52.2%
growth inhibition [2]: -15.4%
growth inhibition [3]: -22.4%
growth inhibition [4]: -10.4%
growth inhibition [5]: -4.2%
growth inhibition [6]: -7.6%

CCCC1(CCC)CNC(=O)NC1
growth inhibition [1]: 0.45%
growth inhibition [2]: -3.9%
growth inhibition [3]: -5.1%
growth inhibition [4]: -11.1%
growth inhibition [5]: 1.5%
growth inhibition [6]: -10.8%

C=C1C(C)C2C(Cc3ccccc3)NC(=O)C23OC(=O)/C=C\CC(=O)CCC(C)C/C=C/C3C1O (stereo not given)
growth inhibition [1]: 91.4% (active)
growth inhibition [2]: 93.2% (active)
growth inhibition [3]: 93% (active)
growth inhibition [4]: 90.8% (active)
growth inhibition [5]: 90.8% (active)
growth inhibition [6]: 91.2% (active)

NC(CSC(c1ccccc1)(c1ccccc1)c1ccccc1)C(=O)OC(c1ccccc1)c1ccccc1 (stereo not given)
growth inhibition [1]: 19.3%
growth inhibition [2]: -7%
growth inhibition [3]: 29.6%
growth inhibition [4]: -44.5%
growth inhibition [5]: -18.7%
growth inhibition [6]: 22.2%

CCOC(=O)/C(OC(C)=O)=C1/C=C(C(=O)c2ccccc2)CCC1
growth inhibition [1]: 7.8%
growth inhibition [2]: 25.2%
growth inhibition [3]: 11.9%
growth inhibition [4]: -4.1%
growth inhibition [5]: 27.1%
growth inhibition [6]: 7.4%

Cc1ccc(NC(=O)/C=C/c2ccccc2)cc1
growth inhibition [1]: -2.85%
growth inhibition [2]: -8.1%
growth inhibition [3]: -3.15%
growth inhibition [4]: -3.95%
growth inhibition [5]: 10.2%
growth inhibition [6]: 10.9%

COC1CCC(C(C)=O)C(C#N)(C#N)C1(C#N)C#N (stereo not given)
growth inhibition [1]: -6.3%
growth inhibition [2]: -1.25%
growth inhibition [3]: -12.1%
growth inhibition [4]: -4.95%
growth inhibition [5]: -12.5%
growth inhibition [6]: -13.8%

CC(=O)Nc1ccc(C(C#N)C(C#N)c2ccccc2)cc1 (stereo not given)
growth inhibition [1]: -1.5%
growth inhibition [2]: 8.75%
growth inhibition [3]: -0.1%
growth inhibition [4]: -68.3%
growth inhibition [5]: 11.8%
growth inhibition [6]: -2.55%

COc1ccc(NC(=O)COc2cc(Cl)c(Cl)cc2Cl)cc1
growth inhibition [1]: -3.7%
growth inhibition [2]: 6.8%
growth inhibition [3]: 2.05%
growth inhibition [4]: 11.9%
growth inhibition [5]: 3.9%
growth inhibition [6]: -17.9%

COc1ccc(C2CN=NN2c2ccc([N+](=O)[O-])cc2)cc1 (stereo not given)
growth inhibition [1]: -18.4%
growth inhibition [2]: -16.6%
growth inhibition [3]: -9.15%
growth inhibition [4]: 28.2%
growth inhibition [5]: 46.1%
growth inhibition [6]: -18%

O=C(c1cccc(C(=O)N2CCCC2)n1)N1CCCC1
growth inhibition [1]: -11.4%
growth inhibition [2]: -13.2%
growth inhibition [3]: -1.7%
growth inhibition [4]: -25.6%
growth inhibition [5]: -15.5%
growth inhibition [6]: -18.8%

c1ccc(Sc2nc(Sc3ccccc3)nc(Sc3ccccc3)n2)cc1
growth inhibition [1]: -23.9%
growth inhibition [2]: -16.4%
growth inhibition [3]: -15.2%
growth inhibition [4]: 17.9%
growth inhibition [5]: -20.1%
growth inhibition [6]: -31.7%

Cc1cc[n+](C2=C([O-])C3=C(C(=O)C2=O)C2c4ccccc4C3c3ccccc32)c(C)c1
growth inhibition [1]: 98.5% (active)
growth inhibition [2]: 98.7% (active)
growth inhibition [3]: 98.8% (active)
growth inhibition [4]: 98.3% (active)
growth inhibition [5]: 90.2% (active)
growth inhibition [6]: 97.5% (active)

[N-]=[N+]=Nc1cc(-c2ccccc2)nc2cc3c(cc12)OCO3
growth inhibition [1]: -2.9%
growth inhibition [2]: -7.95%
growth inhibition [3]: -19.8%
growth inhibition [4]: -16.4%
growth inhibition [5]: -34.2%
growth inhibition [6]: -7.2%

CC(C)c1ccc2nc3ccc(C(=O)NCCN(C)C)cn3c(=O)c2c1
growth inhibition [1]: -15.8%
growth inhibition [2]: -0.25%
growth inhibition [3]: -10.4%
growth inhibition [4]: 2.65%
growth inhibition [5]: -1%
growth inhibition [6]: 9%

Cc1cccc(Cl)c1NC(=O)Nc1ccc(Cl)cc1C(=O)c1ccccc1
growth inhibition [1]: 5.5%
growth inhibition [2]: -4.1%
growth inhibition [3]: 6.75%
growth inhibition [4]: 4.2%
growth inhibition [5]: 7.45%
growth inhibition [6]: -9.6%

Cc1ccnc(SCC(=O)O)n1
growth inhibition [1]: -4.35%
growth inhibition [2]: -1.9%
growth inhibition [3]: 5.45%
growth inhibition [4]: 12.9%
growth inhibition [5]: 10.6%
growth inhibition [6]: 4.95%

CCCCCCCCCCCCCCCC(=O)OCC1OC(OC2(COC(=O)CCCCCCCCCCCCCCC)OC(COC(=O)CCCCCCCCCCCCCCC)C(OC(=O)CCCCCCCCCCCCCCC)C2OC(=O)CCCCCCCCCCCCCCC)C(OC(=O)CCCCCCCCCCCCCCC)C(OC(=O)CCCCCCCCCCCCCCC)C1OC(=O)CCCCCCCCCCCCCCC (stereo not given)
growth inhibition [1]: -6.25%
growth inhibition [2]: -26%
growth inhibition [3]: -34.1%
growth inhibition [4]: -14.7%
growth inhibition [5]: -13.9%
growth inhibition [6]: -6%

CCCCN(CCCC)/C(=C/C(=O)OC)C(=O)OC
growth inhibition [1]: 20.1%
growth inhibition [2]: 8.55%
growth inhibition [3]: 10.1%
growth inhibition [4]: 14.2%
growth inhibition [5]: 26.9%
growth inhibition [6]: 13.6%

Oc1ccccc1C=Nc1cccnc1
growth inhibition [1]: 6.75%
growth inhibition [2]: -19.5%
growth inhibition [3]: -2.45%
growth inhibition [4]: -7.2%
growth inhibition [5]: -0.6%
growth inhibition [6]: 8.7%

COc1ccc2[nH]cc(C=O)c2c1
growth inhibition [1]: 13.3%
growth inhibition [2]: -2.95%
growth inhibition [3]: -1.65%
growth inhibition [4]: 7.25%
growth inhibition [5]: -2.1%
growth inhibition [6]: 3.5%

Cc1ccc(/C=C2\N=C(N3CCCC(CO)C3)NC2=O)cc1 (stereo not given)
growth inhibition [1]: 18.6%
growth inhibition [2]: -1.55%
growth inhibition [3]: -18.3%
growth inhibition [4]: -1.15%
growth inhibition [5]: 1.3%
growth inhibition [6]: -44%

Nc1nc2c(c(-c3nc(N)nc4c3CCC4)n1)CCC2
growth inhibition [1]: 9.7%
growth inhibition [2]: 15.4%
growth inhibition [3]: 11.6%
growth inhibition [4]: 7%
growth inhibition [5]: -1.75%
growth inhibition [6]: 10.8%

COC(=O)c1ccccc1N=Cc1ccc(N(CCC#N)S(=O)(=O)c2ccccc2)cc1
growth inhibition [1]: -2.05%
growth inhibition [2]: 13.3%
growth inhibition [3]: -6.15%
growth inhibition [4]: 18.2%
growth inhibition [5]: 20.3%
growth inhibition [6]: 15.9%

COc1ccc(S(=O)(=O)/N=C(/C2CC3=CCC4C5CCC(=O)C5(C)CC(=O)C4C3(C)C2)N2CCCC2)cc1 (stereo not given)
growth inhibition [1]: 5.75%
growth inhibition [2]: 4.9%
growth inhibition [3]: 1.85%
growth inhibition [4]: -11.6%
growth inhibition [5]: -1.35%
growth inhibition [6]: -18%

C[N+](C)(C)C12CCC(CC1)C1([N+](C)(C)C)CCC2CC1
growth inhibition [1]: 4.2%
growth inhibition [2]: 21.4%
growth inhibition [3]: 17.2%
growth inhibition [4]: -10.2%
growth inhibition [5]: 4.45%
growth inhibition [6]: 22.1%

C/C=C/c1ccc(O)c(OC)c1
growth inhibition [1]: 13.1%
growth inhibition [2]: -11.6%
growth inhibition [3]: 4.85%
growth inhibition [4]: -5.95%
growth inhibition [5]: -3.25%
growth inhibition [6]: -9.3%

Nc1ccc([N+](=O)[O-])cc1C(=O)Oc1ccccn1
growth inhibition [1]: 9.15%
growth inhibition [2]: 5%
growth inhibition [3]: 8.5%
growth inhibition [4]: 10.8%
growth inhibition [5]: -3.6%
growth inhibition [6]: 19%

Cc1nc(N)nc2c1CCC(=O)N2
growth inhibition [1]: 11.7%
growth inhibition [2]: 7.6%
growth inhibition [3]: -3.1%
growth inhibition [4]: -37.6%
growth inhibition [5]: 0.65%
growth inhibition [6]: 1.7%

O=C1C=C[C@@H](COC2OC(CO)C(O)C(O)C2O)O1 (stereo not given in full)
growth inhibition [1]: 6.35%
growth inhibition [2]: -28.8%
growth inhibition [3]: 5.25%
growth inhibition [4]: 15.8%
growth inhibition [5]: 24.9%
growth inhibition [6]: 27.8%

C/C(N=NC(=S)N1CCCCC1C)=C1\C=CC=CN1O (stereo not given)
growth inhibition [1]: 49.2%
growth inhibition [2]: 4.25%
growth inhibition [3]: 54.7%
growth inhibition [4]: 89.4% (active)
growth inhibition [5]: 20.1%
growth inhibition [6]: 20.6%

COc1cc(C(=O)Nc2ccc(S(=O)(=O)Nc3nc(C)cc(C)n3)cc2)cc(OC)c1OC
growth inhibition [1]: -10.7%
growth inhibition [2]: -21.9%
growth inhibition [3]: -6.65%
growth inhibition [4]: 10.7%
growth inhibition [5]: -4.9%
growth inhibition [6]: -10.4%

OCc1c(-c2ccc(Cl)cc2)c(-c2ccc(Cl)cc2)c2n1CCC2
growth inhibition [1]: -0.65%
growth inhibition [2]: -18%
growth inhibition [3]: 1.3%
growth inhibition [4]: 90.4% (active)
growth inhibition [5]: -2.35%
growth inhibition [6]: -6.85%

COc1cc(C2C(C(=O)Nc3ccccc3C)=C(C)NC(C)=C2C(=O)Nc2ccccc2C)ccc1O
growth inhibition [1]: -27.1%
growth inhibition [2]: -8.45%
growth inhibition [3]: -16.6%
growth inhibition [4]: -3.15%
growth inhibition [5]: -10.8%
growth inhibition [6]: -9.95%
